# Assay results taken from PubChem BioAssay (Tox21).
# Inconclusive results are not listed. A call without a number means that no potency is given here. Values without a mark were called inactive. Calls of active or inactive are those of the source. The call rests on the fitted dose curve; in most records, active means well fitted inhibition curve with a large enough effect in the repeat runs; inconclusive means weak or mixed curves; inactive means flat fitted curve, though single readings scatter.
# Experiment: qHTS assay to identify small molecule HDAC inhibitors (AID 1259364); further: nearly all actives have a fitted effect of over 45% in size; on activity change, negative = inhibition: top concentration of the series differs between compounds
# Settings: HCT-116 HDAC-Glo I/II luminescence, 2 h; series mostly up to 92.4 µM
# From the text: U.S. Tox21 Program National Center for Advancing Translational Sciences [NCATS] NIH Chemical Genomics Center [NCGC] U.S. Environmental Protection Agency [EPA] National Institutes of Environmental Health Sciences [NIEHS] National Toxicology Program [NTP] U.S. Food and Drug Administration [FDA] Tox21 Assay Overview: Histone deacetylases (HDACs) are a group of epigenetic enzymes that regulate gene expression by histone deacetylation. HDACs are capable of introducing epigenetic modifications and such aberrations contribute to the onset and progression of several human diseases, thus making HDACs a popular therapeutic target. For identifying endogenous class I/II HDAC inhibitors a homogenous, luminogenic HDAC I/II cell based assay was used to measure the relative activity of class I and II HDACs from cells. Wild type HCT-116 cells were used to screen Tox21 libraries for identifying class I/II HDAC inhibitors.
# Tox21 Assay Protocol Summary: HCT-116 cells were dispensed at 1,500 per well in 5uL of culture medium into white solid bottom 1536-well plates (Greiner Bio-One, Monroe, NC) using a Multidrop Combi (Thermo Scientific, Waltham, MA) dispenser. The assay plates were incubated at 37 C and 5% CO2 for an overnight, and then 23nL of compounds dissolved in DMSO and positive control were transferred using a Pintool station (Wako, San Diego, CA). The assay plates were incubated at 37C and 5% CO2 for 2hr. After compound treatment, 4uL of HDAC-Glo reagent (Promega Corporation, Madison, WI) was added to each well of the assay plates using Flying Reagent Dispenser (FRD, Aurora Discovery, San Diego, CA) and incubated the assay plates at room temperature for 30min. The luminescence signal was quantified using a ViewLux plate reader (Perkin Elmer, Shelton, CT).
# Potency means the concentration at half of the fitted maximal effect.
Compound,Potency,"activity change, negative = inhibition"
CCCCOC(O)CC (stereo not given),inactive,
CC/C(=C\C(=N/O)C(N)=O)C(C)[N+](=O)[O-] (stereo not given),inactive,
Cc1cccc(OCCOc2cccc(C)c2)c1,inactive,
O=C1[C@H](CC[C@H](O)c2ccc(F)cc2)[C@@H](c2ccc(O)cc2)N1c1ccc(F)cc1,inactive,
CCCCCOC(=O)COc1cc(N2C(=O)C3=C(CCCC3)C2=O)c(F)cc1Cl,inactive,
c1ccc(CNCc2ccccc2)cc1,inactive,
NCCCN(CCO)CCO,inactive,
C#CCOC(=O)[C@@H](C)Oc1ccc(Oc2ncc(Cl)cc2F)cc1,inactive,
CC(C(=O)O)c1ccc(C(=O)c2ccccc2)s1 (stereo not given),6.68 µM (active),
CN(C)C/C=C(/c1ccc(Br)cc1)c1cccnc1,inactive,
CCOC(=O)C1=NN(c2ccccc2)C(=O)C1,inactive,
CC(C)CCCCCCOC(=O)c1ccc(C(=O)OCCCCCCC(C)C)c(C(=O)OCCCCCCC(C)C)c1,inactive,
CCCCCc1ccc(N)cc1,inactive,
COc1cc(C(C)(C)C)c(O)c(C(C)(C)C)c1,inactive,
C=CC(=O)OCCOC(=O)CCC(=O)O,inactive,
CCOC(=S)SSC(=S)OCC,inactive,
CC(C)(Oc1ccc(Cl)cc1)C(=O)OCCCOC(=O)C(C)(C)Oc1ccc(Cl)cc1,inactive,
CCc1nn(C2CCCCC2)c2cc(C3(C#N)CCC(C(=O)O)CC3)ccc12 (stereo not given),inactive,
CN1CCN(C2=Nc3cc(Cl)ccc3Nc3ccccc32)CC1,inactive,
O=CNc1ccccc1,inactive,

Compound,Potency,"activity change, negative = inhibition"
O=C(CCN1CCN2CCCC2C1)N1c2ccccc2Sc2ccc(Cl)cc21 (stereo not given),,3.91% [at 19 µM]
Oc1ccc(O)c2c(O)cccc12,inactive,
O=C(O)Cc1cc(I)c(Oc2ccc(O)c(I)c2)c(I)c1,inactive,
O=C(O)c1cn(C2CC2)c2cc(Cl)c(F)cc2c1=O,inactive,
CCCCCCCCCC=O,inactive,
COc1ccccc1OC(=O)Oc1ccccc1OC,inactive,
COc1ccc([C@@H]2Sc3ccccc3N(CCN(C)C)C(=O)[C@@H]2OC(C)=O)cc1,inactive,
Cc1nc2ccccc2n1Cc1ccc(Cl)cc1,inactive,
CC(=O)/C(C)=C/C1C(C)=CCCC1(C)C (stereo not given),inactive,
O=[N+]([O-])c1cc[n+]([O-])cc1,inactive,
CCCCCC(CO)CCC (stereo not given),inactive,
O=C(O)Cn1c(C(=O)Nc2nc(-c3ccccc3Cl)cs2)cc2ccccc21,inactive,
CCCCOc1cc(C(=O)OCCN(CC)CC)ccc1N,inactive,
Cc1ccc(O)c([C@H](CCN(C(C)C)C(C)C)c2ccccc2)c1,inactive,
Cc1ccc2c(ccc3ccccc32)c1,inactive,
Nc1ccc(C(=O)Nc2ccccc2N)cc1,2.98 µM (active),
CCOc1cc(OCC)c(C(=O)CCC(=O)O)cc1OCC,inactive,
O=C(O)C(c1ccc(Cl)cc1)c1ccc(Cl)cc1,inactive,
CC1(C)CCC(C)(C)c2cc(NC(=O)c3ccc(C(=O)O)cc3)ccc21,inactive,
O=C(O)Cc1sc(-c2ccccc2)nc1-c1ccc(Cl)cc1,inactive,
